Compounds without any hit were thinned out: in the full panel of roughly 83,000, 20% have a hit.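 Note: values are percent growth. 100 is the growth of untreated cells, values between 100 and 0 indicate rising inhibition; between -100 and 0 indicates cell death.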 A number with no mark means an inactive call. Active and inactive are the calls of the source. The calls were made as follows: active = growth percent below 10; inactive = the rest.
Experiments:
Experiment in all cases: NCI-60 one-dose screen, 48 h (100 = growth as untreated, 0 = no growth, -100 = all killed)
Conditions in all cases: 10 µM unless noted
DU-145 prostate = test system: DU-145 prostate
K-562 leukemia = test system: K-562 leukemia
MALME-3M melanoma = test system: MALME-3M melanoma
MDA-MB-231 breast = test system: MDA-MB-231 breast
RXF 393 renal = test system: RXF 393 renal
SF-268 CNS = test system: SF-268 CNS
SF-295 CNS = test system: SF-295 CNS
SF-539 CNS = test system: SF-539 CNS
UACC-257 melanoma = test system: UACC-257 melanoma
M14 melanoma = test system: M14 melanoma
HCT-15 colon = test system: HCT-15 colon
HT29 colon = test system: HT29 colon
SNB-75 CNS = test system: SNB-75 CNS
SNB-19 CNS = test system: SNB-19 CNS
U251 CNS = test system: U251 CNS
PC-3 prostate = test system: PC-3 prostate
SK-MEL-5 melanoma = test system: SK-MEL-5 melanoma
UACC-62 melanoma = test system: UACC-62 melanoma
LOX IMVI melanoma = test system: LOX IMVI melanoma
SK-MEL-28 melanoma = test system: SK-MEL-28 melanoma

| SMILES | growth (DU-145 prostate) | growth (K-562 leukemia) | growth (MALME-3M melanoma) | growth (MDA-MB-231 breast) | growth (RXF 393 renal) | growth (SF-268 CNS) | growth (SF-295 CNS) | growth (SF-539 CNS) | growth (UACC-257 melanoma) | growth (M14 melanoma) | growth (HCT-15 colon) | growth (HT29 colon) | growth (SNB-75 CNS) | growth (SNB-19 CNS) | growth (U251 CNS) | growth (PC-3 prostate) | growth (SK-MEL-5 melanoma) | growth (UACC-62 melanoma) | growth (LOX IMVI melanoma) | growth (SK-MEL-28 melanoma) |
| --- | --- | --- | --- | --- | --- | --- | --- | --- | --- | --- | --- | --- | --- | --- | --- | --- | --- | --- | --- | --- |
| C=C(C)[C@@H]1CC[C@]2(C(=O)NCCNCCNCCN)CC[C@]3(C)[C@H](CC[C@@H]4[C@@]5(C)CCC(=O)C(C)(C)[C@@H]5CC[C@]43C)[C@@H]12 | -56.7% [100 µM] (active) | -17% [100 µM] (active) | -72.8% [100 µM] (active) | -92.4% [100 µM] (active) | -71.9% [100 µM] (active) | -38.7% [100 µM] (active) | -54.5% [100 µM] (active) | -92.7% [100 µM] (active) | -10.7% [100 µM] (active) | -62.8% [100 µM] (active) | -36.6% [100 µM] (active) | -77.4% [100 µM] (active) | -41.5% [100 µM] (active) | -78.5% [100 µM] (active) | -81.8% [100 µM] (active) | -24.6% [100 µM] (active) | -86.2% [100 µM] (active) | -77.9% [100 µM] (active) | -68.2% [100 µM] (active) | -73.9% [100 µM] (active) |
| CCCCCCSc1ncnc2nc[nH]c12 | 95% | 70.7% | 102% | 96.8% | 78.1% | 96.3% | 88.8% | 87.4% | 91.4% | 97% | 90.8% | 103% | 91.2% | 86.2% | 90.1% | 85.2% | 94% | 77% | 80.1% | 101% |
| c1coc2occoc=2o1 | 111% | 99.1% | 103% | 108% | 117% | 105% | 99.1% | 95.2% | 106% | 101% | 102% | 106% | 97.4% | 107% | 101% | 96.8% | 97.2% | 102% | 102% | 112% |
| O=C1NC(=O)C(Cc2ccc(OCc3ccc(-c4cc(F)c(F)c(F)c4)cc3)cc2)S1 (stereo not given) | 95.1% | 65% | 93% | 76.7% | 102% | 78.5% | 85.7% | 85% | 90.7% | 94.8% | 88.2% | 107% | 83.2% | 93.5% | 86.1% | 71.4% | 76.5% | 56.2% | 77.4% | 102% |
| COc1cc(C)cc2oc3oc(=O)c(C(=O)c4cc5cc(Br)ccc5o4)cc3c(=O)c12 | 113% | 103% | 98.8% | 105% | 116% | 95% | 103% | 96.8% | 105% | 100% | 103% | 110% | 86.6% | 100% | 102% | 102% | 102% | 99.9% | 97.4% | 106% |
| O=C1NC(=O)C(Cc2ccccc2)(Cc2ccccc2)N1 | 111% | 108% | 109% | 98.4% | 117% | 95.1% | 94.2% | 102% | 105% | 93.9% | 102% | 94.1% | 85.2% | 95.2% | 101% | 83.2% | 94.3% | 97% | 89.4% | 119% |
| C#C[C@]1(O)CC[C@H]2[C@@H]3CC=C4c5nc(Nc6ccccc6[N+](=O)[O-])sc5CC[C@]4(C)[C@H]3CC[C@@]21C | 55.3% | 8.86% (active) | 51.7% | 52.4% | -44% (active) | 52.8% | -46.1% (active) | -31.5% (active) | 73% | -23.1% (active) | 35.3% | 55.7% | 17.9% | 76.6% | 39.7% | 41.8% | 60.6% | 67.8% | 73.1% | 62.1% |
| C=C(C)[C@@H]1CC[C@]2(C(N)=O)CC[C@]3(C)[C@H](CC[C@@H]4[C@@]5(C)C/C(=C/c6cccnc6)C(=O)C(C)(C)[C@@H]5CC[C@]43C)[C@@H]12 | 24.6% [100 µM] | 6.74% [100 µM] (active) | -19.7% [100 µM] (active) | 0.809% [100 µM] (active) | -8.8% [100 µM] (active) | 39.3% [100 µM] | 6.69% [100 µM] (active) | -14.3% [100 µM] (active) | 20.8% [100 µM] | 15.7% [100 µM] | 14.9% [100 µM] | -45.3% [100 µM] (active) | 40.6% [100 µM] | 27.8% [100 µM] | 9.19% [100 µM] (active) | 11.7% [100 µM] | -61.9% [100 µM] (active) | -1.04% [100 µM] (active) | -41.5% [100 µM] (active) | -8.42% [100 µM] (active) |
| CCN(CC)CCCC(C)Nc1ccnc2cc(Cl)c(SCc3ccccc3)cc12 (stereo not given) | 25.4% | -51.1% (active) | -77.3% (active) | -78.5% (active) | -91.1% (active) | -66.3% (active) | -81.7% (active) | -89.5% (active) | -79.2% (active) | -88.2% (active) | -68.8% (active) | -56.4% (active) | -86.2% (active) | -34.9% (active) | -54.3% (active) | -7.16% (active) | -94.9% (active) | -90.8% (active) | -90.9% (active) | -82.5% (active) |
| Cc1cc(SC#N)ncn1 | 112% | 95.1% | 100% | 93.3% | 105% | 111% | 128% | 103% | 103% | 108% | 102% | 108% | 86.7% | 103% | 103% | 107% | 100% | 93.5% | 93.7% | 114% |
| CC(=O)CC(=O)SC1=NCCS1 | 121% | 104% | 140% | 112% | 122% | 102% | 109% | 102% | 98.8% | 113% | 100% | 105% | 109% | 107% | 102% | 89.9% | 112% | 115% | 97.7% | 115% |
| FC(F)(F)c1ccc2c(c1)Sc1ccccc1N2 | 97.1% | 93.6% | 100% | 99.5% | 96.6% | 92.9% | 97.2% | 97.8% | 112% | 98.3% | 92.2% | 102% | 89% | 95.9% | 91.5% | 93.9% | 98.1% | 85.3% | 104% | 110% |
| C=C(C)[C@@H]1CC[C@]2(C(=O)OC)CC[C@]3(C)[C@H](CC[C@@H]4[C@@]5(C)CC/C(=N\OCCC(=NCCC#N)NOCCC#N)C(C)(C)[C@@H]5CC[C@]43C)[C@@H]12 | 27.5% [100 µM] | 5.42% [100 µM] (active) | 25.3% [100 µM] | 5.09% [100 µM] (active) | -43.1% [100 µM] (active) | 29.1% [100 µM] | 36.6% [100 µM] | -2.29% [100 µM] (active) | 8.82% [100 µM] (active) | 26.6% [100 µM] | 34.3% [100 µM] | 3.88% [100 µM] (active) | 18.4% [100 µM] | 28.9% [100 µM] | -39.7% [100 µM] (active) | 4.49% [100 µM] (active) | -84.7% [100 µM] (active) | -25.8% [100 µM] (active) | 14.6% [100 µM] | 29.2% [100 µM] |
| Nc1ccc(Cl)c([N+](=O)[O-])c1 | 107% | 84.6% | 119% | 107% | 109% | 96.7% | 96.7% | 101% | 95.1% | 95.7% | 87.8% | 106% | 89.3% | 108% | 99.1% | 88.3% | 97.6% | 80.1% | 66.9% | 100% |
